Our source for the inhibition values is ChEMBL document CHEMBL1961873, “Compounds: GSK PKIS; Assays: Nanosyn kinase panel” (2012).

Assay [1] addresses Protein kinase C gamma type (Homo sapiens) (UniProt P05129). Particulars: at 1 µM.
The target in assay [2] is T1, Protein kinase C iota type (Homo sapiens) (UniProt P41743).
T1 sequence (whole entry): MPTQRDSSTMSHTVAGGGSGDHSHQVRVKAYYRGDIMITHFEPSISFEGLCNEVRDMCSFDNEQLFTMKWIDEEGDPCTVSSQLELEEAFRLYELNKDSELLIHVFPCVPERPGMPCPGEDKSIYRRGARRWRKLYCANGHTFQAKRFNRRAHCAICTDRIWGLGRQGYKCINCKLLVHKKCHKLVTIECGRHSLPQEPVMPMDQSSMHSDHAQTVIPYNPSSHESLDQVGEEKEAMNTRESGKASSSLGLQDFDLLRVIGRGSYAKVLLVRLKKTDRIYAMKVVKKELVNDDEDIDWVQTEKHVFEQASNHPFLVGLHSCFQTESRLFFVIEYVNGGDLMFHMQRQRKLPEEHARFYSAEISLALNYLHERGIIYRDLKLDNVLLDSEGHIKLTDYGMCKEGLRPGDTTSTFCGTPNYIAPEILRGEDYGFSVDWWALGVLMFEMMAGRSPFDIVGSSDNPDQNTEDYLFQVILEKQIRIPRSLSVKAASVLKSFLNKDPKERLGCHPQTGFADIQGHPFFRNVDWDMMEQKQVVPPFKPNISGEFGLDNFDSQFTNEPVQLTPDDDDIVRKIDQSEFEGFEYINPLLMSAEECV
The settings on record: at 0.1 µM.

For assay [3], the target named is T1, Protein kinase C iota type (Homo sapiens). The settings on record: at 1 µM.
Assay [4] concerns the target Protein kinase C theta type (Homo sapiens) (UniProt Q04759). The settings on record: at 0.1 µM.
Assay [5] has the same target. The settings on record: at 1 µM.
Assay [6] has as its target Protein kinase C beta type (Homo sapiens) (UniProt P05771). The settings on record: at 0.1 µM.
For assay [7] the target is unchanged. Particulars: at 1 µM.
Assay [8] has as its target T2, Serine/threonine-protein kinase D1 (Homo sapiens) (UniProt Q15139).
T2 sequence (whole entry): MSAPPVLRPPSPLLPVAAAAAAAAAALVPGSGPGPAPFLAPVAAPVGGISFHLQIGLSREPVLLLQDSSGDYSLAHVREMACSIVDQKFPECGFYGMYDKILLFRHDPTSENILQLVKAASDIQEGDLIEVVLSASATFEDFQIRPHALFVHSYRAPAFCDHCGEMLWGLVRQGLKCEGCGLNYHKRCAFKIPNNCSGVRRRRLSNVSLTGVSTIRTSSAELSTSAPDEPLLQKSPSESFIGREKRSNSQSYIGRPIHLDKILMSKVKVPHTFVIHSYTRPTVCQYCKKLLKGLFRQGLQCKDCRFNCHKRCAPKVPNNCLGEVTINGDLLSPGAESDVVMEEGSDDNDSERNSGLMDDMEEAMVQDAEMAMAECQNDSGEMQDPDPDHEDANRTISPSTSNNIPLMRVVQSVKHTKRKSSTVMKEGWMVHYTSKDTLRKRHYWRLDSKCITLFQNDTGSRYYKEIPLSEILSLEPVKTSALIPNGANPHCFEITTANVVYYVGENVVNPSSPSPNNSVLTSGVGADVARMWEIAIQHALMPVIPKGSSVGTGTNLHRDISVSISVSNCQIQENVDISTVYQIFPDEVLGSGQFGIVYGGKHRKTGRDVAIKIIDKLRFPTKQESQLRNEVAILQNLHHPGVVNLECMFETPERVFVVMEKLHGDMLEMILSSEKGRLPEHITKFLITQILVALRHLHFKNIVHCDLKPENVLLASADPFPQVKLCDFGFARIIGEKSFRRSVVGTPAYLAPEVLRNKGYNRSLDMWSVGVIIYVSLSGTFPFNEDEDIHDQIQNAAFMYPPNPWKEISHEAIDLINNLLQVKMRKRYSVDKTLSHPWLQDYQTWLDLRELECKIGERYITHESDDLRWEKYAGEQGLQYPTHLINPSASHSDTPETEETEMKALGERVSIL
The settings on record: at 0.1 µM.

The target in assay [9] is T2, Serine/threonine-protein kinase D1 (Homo sapiens). The settings on record: at 1 µM.
Assay [10] has as its target T3, Serine/threonine-protein kinase D2 (Homo sapiens) (UniProt Q9BZL6).
T3 sequence (whole entry): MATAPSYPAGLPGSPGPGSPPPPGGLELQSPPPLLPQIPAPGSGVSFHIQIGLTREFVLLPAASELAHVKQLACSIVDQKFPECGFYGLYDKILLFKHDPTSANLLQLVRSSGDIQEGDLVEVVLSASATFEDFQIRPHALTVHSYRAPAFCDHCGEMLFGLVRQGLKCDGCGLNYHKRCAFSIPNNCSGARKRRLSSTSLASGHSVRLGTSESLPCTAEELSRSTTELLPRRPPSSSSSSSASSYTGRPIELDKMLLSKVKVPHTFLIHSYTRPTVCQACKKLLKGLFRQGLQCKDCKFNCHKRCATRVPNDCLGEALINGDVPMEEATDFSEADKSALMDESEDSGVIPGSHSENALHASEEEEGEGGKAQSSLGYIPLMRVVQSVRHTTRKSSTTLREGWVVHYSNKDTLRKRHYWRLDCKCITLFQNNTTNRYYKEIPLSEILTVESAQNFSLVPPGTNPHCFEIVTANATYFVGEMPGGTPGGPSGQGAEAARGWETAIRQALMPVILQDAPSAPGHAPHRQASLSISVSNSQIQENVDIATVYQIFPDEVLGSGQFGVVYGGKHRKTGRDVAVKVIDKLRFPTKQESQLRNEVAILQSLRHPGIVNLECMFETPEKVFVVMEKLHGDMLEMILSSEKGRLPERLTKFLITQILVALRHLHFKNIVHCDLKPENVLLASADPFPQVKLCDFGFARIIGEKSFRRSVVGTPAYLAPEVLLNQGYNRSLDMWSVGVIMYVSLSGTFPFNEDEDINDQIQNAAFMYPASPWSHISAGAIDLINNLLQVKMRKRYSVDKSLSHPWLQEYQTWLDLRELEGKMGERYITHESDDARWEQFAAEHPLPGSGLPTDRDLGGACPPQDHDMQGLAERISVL
Particulars: at 0.1 µM.

Assay [11] concerns the target T3, Serine/threonine-protein kinase D2 (Homo sapiens). The settings on record: at 1 µM.
Assay [12] addresses T4, Serine/threonine-protein kinase D3 (Homo sapiens) (UniProt O94806).
T4 sequence (whole entry): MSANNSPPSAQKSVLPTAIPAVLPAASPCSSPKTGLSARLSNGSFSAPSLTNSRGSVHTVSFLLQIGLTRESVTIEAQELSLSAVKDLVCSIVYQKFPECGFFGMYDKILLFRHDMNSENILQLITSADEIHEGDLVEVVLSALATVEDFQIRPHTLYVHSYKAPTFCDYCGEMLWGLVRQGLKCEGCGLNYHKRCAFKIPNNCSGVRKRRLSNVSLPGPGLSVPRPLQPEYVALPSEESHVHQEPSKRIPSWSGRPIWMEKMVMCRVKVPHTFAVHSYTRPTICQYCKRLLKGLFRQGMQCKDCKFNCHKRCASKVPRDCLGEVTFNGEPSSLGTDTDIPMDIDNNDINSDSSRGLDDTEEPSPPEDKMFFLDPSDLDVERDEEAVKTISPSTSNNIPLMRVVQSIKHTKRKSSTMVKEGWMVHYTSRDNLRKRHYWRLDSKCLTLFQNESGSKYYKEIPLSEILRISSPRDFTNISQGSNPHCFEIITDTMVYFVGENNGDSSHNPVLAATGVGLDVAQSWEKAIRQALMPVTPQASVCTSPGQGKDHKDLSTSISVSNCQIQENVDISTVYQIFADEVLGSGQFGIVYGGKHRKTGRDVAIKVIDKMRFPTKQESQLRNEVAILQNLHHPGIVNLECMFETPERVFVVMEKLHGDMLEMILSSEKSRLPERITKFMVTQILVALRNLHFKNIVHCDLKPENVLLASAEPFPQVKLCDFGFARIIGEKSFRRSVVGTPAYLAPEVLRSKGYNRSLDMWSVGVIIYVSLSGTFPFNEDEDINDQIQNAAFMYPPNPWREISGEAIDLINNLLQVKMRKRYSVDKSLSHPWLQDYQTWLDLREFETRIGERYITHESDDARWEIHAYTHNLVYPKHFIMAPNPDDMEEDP
Particulars: at 0.1 µM.

The target in assay [13] is T4, Serine/threonine-protein kinase D3 (Homo sapiens). Particulars: at 1 µM.
The target in assay [14] is T5, cGMP-dependent protein kinase 1 (Homo sapiens) (UniProt Q13976).
T5 sequence (whole entry): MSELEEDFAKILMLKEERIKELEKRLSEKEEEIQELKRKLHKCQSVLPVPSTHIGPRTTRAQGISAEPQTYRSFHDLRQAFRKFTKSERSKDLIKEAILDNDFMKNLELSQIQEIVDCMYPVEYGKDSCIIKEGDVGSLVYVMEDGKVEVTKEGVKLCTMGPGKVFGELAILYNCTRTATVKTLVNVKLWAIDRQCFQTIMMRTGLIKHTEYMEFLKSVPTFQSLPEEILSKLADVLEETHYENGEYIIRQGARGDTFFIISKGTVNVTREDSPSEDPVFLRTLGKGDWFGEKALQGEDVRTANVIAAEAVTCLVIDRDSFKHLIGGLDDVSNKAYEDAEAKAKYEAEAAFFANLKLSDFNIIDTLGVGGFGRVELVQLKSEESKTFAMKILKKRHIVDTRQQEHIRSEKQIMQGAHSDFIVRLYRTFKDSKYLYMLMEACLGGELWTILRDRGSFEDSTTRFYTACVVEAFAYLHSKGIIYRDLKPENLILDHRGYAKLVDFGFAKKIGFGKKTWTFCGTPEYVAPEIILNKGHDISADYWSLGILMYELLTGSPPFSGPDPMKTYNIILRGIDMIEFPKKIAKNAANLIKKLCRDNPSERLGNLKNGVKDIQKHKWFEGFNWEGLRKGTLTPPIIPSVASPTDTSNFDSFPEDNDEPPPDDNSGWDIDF
The settings on record: at 0.1 µM.

For assay [15], the target named is T5, cGMP-dependent protein kinase 1 (Homo sapiens). The settings on record: at 1 µM.
In assay [16] the target is T6, cGMP-dependent protein kinase 2 (Homo sapiens) (UniProt Q13237).
T6 sequence (whole entry): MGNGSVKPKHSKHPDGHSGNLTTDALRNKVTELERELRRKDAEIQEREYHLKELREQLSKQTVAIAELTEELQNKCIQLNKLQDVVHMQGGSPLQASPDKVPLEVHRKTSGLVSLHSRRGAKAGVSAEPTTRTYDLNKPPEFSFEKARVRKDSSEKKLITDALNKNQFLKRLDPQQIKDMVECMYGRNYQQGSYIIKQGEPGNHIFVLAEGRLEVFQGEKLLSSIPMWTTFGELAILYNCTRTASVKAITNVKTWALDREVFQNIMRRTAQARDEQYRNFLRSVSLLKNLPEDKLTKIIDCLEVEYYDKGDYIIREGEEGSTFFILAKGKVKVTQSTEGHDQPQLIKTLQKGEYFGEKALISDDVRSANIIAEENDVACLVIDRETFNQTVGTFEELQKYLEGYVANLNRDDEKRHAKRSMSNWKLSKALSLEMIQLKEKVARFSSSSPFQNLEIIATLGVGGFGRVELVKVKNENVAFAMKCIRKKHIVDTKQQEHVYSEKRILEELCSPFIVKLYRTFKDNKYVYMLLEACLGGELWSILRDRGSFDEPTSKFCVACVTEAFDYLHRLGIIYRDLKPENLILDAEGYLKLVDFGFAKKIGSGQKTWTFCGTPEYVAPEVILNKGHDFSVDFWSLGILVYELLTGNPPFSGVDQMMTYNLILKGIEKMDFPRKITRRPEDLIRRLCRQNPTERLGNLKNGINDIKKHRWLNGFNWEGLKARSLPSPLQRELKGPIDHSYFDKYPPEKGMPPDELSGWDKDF
The settings on record: at 0.1 µM.

The target of assay [17] is T6, cGMP-dependent protein kinase 2 (Homo sapiens). The settings on record: at 1 µM.
The target in assay [18] is T7, cAMP-dependent protein kinase catalytic subunit PRKX (Homo sapiens) (UniProt P51817).
T7 sequence (whole entry): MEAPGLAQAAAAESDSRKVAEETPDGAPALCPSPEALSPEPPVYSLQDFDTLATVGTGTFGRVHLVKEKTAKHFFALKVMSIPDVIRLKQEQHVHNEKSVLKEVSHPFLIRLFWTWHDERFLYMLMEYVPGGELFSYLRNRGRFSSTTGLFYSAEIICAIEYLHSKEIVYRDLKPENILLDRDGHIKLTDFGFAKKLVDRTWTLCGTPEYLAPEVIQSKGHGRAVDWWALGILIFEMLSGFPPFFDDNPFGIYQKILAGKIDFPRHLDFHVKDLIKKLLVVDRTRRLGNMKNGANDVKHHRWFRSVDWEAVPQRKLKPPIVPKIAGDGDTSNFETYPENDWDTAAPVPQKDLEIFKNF
Particulars: at 0.1 µM.

Assay [19] addresses T7, cAMP-dependent protein kinase catalytic subunit PRKX (Homo sapiens). Particulars: at 1 µM.
Assay [20] addresses Rho-associated protein kinase 1 (Homo sapiens) (UniProt Q13464). Particulars: at 0.1 µM.

Protein kinase C beta type (Homo sapiens), sequence (P05771 2-671 limits assumed): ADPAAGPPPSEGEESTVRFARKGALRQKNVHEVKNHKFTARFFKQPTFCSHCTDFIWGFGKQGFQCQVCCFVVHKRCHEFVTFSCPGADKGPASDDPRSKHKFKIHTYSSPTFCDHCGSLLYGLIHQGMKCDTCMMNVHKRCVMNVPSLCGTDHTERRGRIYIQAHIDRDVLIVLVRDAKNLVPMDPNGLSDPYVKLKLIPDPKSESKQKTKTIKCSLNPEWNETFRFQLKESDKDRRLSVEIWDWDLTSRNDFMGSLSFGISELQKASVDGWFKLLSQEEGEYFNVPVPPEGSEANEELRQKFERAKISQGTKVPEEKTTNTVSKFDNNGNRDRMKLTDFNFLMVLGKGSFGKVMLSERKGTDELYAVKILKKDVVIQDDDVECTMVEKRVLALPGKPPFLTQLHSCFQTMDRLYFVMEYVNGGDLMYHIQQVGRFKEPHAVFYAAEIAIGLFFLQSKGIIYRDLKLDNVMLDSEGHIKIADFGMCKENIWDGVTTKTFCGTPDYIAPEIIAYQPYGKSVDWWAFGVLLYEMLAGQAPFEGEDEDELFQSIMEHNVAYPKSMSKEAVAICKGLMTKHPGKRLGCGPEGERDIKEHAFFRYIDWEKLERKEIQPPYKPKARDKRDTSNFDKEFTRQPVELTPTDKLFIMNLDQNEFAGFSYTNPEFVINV
Protein kinase C theta type (Homo sapiens), sequence (Q04759 whole entry, looked up): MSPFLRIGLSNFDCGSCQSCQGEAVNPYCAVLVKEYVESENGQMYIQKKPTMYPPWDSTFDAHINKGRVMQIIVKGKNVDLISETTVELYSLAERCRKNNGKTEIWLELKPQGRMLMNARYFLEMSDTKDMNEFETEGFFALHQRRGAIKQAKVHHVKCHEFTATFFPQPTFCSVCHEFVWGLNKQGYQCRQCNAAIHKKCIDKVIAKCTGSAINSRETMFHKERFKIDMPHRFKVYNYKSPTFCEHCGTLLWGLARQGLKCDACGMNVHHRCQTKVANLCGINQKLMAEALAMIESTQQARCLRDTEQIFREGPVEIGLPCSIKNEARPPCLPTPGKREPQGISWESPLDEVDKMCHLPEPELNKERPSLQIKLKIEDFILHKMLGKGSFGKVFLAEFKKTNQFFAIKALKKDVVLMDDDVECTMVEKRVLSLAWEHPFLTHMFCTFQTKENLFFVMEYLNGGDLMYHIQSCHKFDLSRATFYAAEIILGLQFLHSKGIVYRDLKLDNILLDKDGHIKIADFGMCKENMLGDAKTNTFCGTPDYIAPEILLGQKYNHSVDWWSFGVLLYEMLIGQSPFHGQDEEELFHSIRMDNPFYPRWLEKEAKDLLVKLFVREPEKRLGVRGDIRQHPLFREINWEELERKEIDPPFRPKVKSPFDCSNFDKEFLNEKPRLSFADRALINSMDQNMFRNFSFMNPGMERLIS
Rho-associated protein kinase 1 (Homo sapiens), sequence (Q13464 2-1354 limits assumed): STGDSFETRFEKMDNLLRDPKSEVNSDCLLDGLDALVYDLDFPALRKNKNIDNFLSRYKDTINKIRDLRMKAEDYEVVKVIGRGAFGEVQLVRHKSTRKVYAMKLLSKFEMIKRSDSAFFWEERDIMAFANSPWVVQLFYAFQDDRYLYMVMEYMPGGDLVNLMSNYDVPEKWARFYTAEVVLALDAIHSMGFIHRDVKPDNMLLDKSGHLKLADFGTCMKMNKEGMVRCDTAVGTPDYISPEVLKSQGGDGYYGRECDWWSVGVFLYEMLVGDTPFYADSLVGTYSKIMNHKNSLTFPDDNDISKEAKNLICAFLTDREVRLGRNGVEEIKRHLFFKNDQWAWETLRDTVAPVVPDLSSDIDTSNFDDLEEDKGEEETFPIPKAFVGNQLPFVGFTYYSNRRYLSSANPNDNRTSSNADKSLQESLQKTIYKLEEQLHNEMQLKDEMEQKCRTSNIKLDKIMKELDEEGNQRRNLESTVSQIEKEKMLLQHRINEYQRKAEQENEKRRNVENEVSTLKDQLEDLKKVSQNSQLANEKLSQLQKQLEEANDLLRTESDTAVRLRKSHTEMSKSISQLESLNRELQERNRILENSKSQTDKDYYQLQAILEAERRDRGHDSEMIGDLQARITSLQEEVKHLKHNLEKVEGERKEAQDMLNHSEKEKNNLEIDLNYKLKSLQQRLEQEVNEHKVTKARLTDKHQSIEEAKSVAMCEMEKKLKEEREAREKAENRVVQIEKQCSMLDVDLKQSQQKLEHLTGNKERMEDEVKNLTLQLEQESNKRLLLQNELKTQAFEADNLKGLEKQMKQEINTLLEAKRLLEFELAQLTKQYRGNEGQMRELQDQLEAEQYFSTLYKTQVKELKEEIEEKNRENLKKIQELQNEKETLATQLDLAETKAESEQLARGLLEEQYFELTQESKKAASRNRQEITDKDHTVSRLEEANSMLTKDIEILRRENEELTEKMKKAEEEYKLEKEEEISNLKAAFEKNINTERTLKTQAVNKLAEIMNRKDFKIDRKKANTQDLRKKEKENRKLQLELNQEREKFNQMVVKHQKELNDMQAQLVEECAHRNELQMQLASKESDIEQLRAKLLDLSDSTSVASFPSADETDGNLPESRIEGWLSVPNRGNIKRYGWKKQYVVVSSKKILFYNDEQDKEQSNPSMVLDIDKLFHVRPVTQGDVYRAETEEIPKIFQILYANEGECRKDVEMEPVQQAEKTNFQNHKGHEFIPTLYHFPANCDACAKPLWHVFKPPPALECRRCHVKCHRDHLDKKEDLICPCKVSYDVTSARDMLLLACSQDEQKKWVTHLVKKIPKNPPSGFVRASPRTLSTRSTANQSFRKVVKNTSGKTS

The term inhibition denotes the drop in the measured response relative to a control, in per cent. Low readings indicate a weak effect, high ones a strong effect. For the compound `CN(c1ccc(NC(=O)Nc2c(Cl)cccc2Cl)cc1)c1ccnc(Nc2cccc(CS(C)(=O)=O)c2)n1`, the inhibition is 6.65% in assay [1]; 1.27% in [2]; 1.5% in [3]; 2.22% in assay [4]; 3.24% in assay [5]; 0.41% in assay [6]. The inhibition was determined as 3.24% in assay [7]; 2.4% in assay [8]; 1.18% in assay [9]; 0.57% in assay [10]; 2% in assay [11]; 1.3% in [12]. Besides, the inhibition in [13] worked out at 0.38%; in [14], 3.11%; in assay [15] it was 3.77%; in assay [16], 1.9%; in [17], 3.22%; in [18], 1.96%. Besides, the inhibition amounted to 3.64% in [19] and 0.85% in [20].

For `O=C(Nc1n[nH]c2cc(-c3ccccc3)ccc12)C1CC1`, the inhibition was 1.52% in [1]; 2.86% in assay [2]; 3.51% in [3]; 2.7% in [4]; 1.97% in [5]; 1.8% in [6]. The inhibition in assay [7] turned out to be 3.32%; in assay [8], 4.43%; in assay [9], 5.64%; in assay [10], 4.79%; in [11] it was 5.1%; in assay [12], 5.75%. For the same compound, the inhibition was determined as 6.47% in [13]; 3.2% in assay [14]; 3.14% in [15]; 1.66% in assay [16]; 2.57% in assay [17]; 1.37% in assay [18]. For the same compound, the inhibition in assay [19] was 0.63%; in assay [20] it was 1.2%.
